Structures can show the parent of a compound that is named as a salt. ± gives the standard deviation.

For 35 molecules, glomerular separation results are on record in the supplement of paper PMC7366291.

The assay concerns Danio rerio Tg(wt1b:EGFP) embryo, pronephros. Nature of the assay: glomerular separation, fold change vs DMSO control; higher = glomeruli further apart (abnormal). To be noted: 25 µM; exposure: 24-48 hpf. The method, boiled down:
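Features are reported as fold changes against the mean of same-day DMSO-treated embryos. Before that, values more than 2 SD away from the feature mean were excluded. The embryos, dechorionated Tg(wt1b:EGFP) zebrafish, had been exposed from 24 to 48 hpf at 28.5°C to 25 μM compound in 0.5% DMSO in HEPES-buffered E3 with 0.003% PTU, and distances and angles came from 16 manually set points on maximum projections of dorsal pronephros images in Fiji.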
`CCC(COC(=O)c1cc(OC)c(OC)c(OC)c1)(c1ccccc1)N(C)C` (stereo not given) [Trimebutine] gave a glomerular separation of 0.875 ± 0.36.
On to `COc1ccc(Cc2nccc3cc(OC)c(OC)cc23)cc1OC` [Papaverine hydrochloride], for which the glomerular separation worked out at 0.972 ± 0.22.
As for `C=CCC1(CC(C)C)C(=O)NC(=O)NC1=O` [Butalbital], the glomerular separation was determined as 0.97 ± 0.31.
The same measure for `COc1ccc(CCN)cc1OC` [Homoveratrylamine]: 1.13 ± 0.38.
For `C[N+]1([O-])[C@@H]2C[C@@H](OC(=O)[C@H](CO)c3ccccc3)C[C@H]1[C@@H]1O[C@@H]12` (stereo not given in full) [Scopolamin-N-oxide hydrobromide], the glomerular separation was found to be 0.883 ± 0.35.
`O=P1(N(CCCl)CCCl)NCCCO1` (stereo not given) [Cyclophosphamide]: the glomerular separation amounted to 0.894 ± 0.2.
Consider `CNC(=O)Oc1ccc2c(c1)[C@]1(C)CCN(C)[C@@H]1N2C` [Eserine hemisulfate salt], for which the glomerular separation came to 1.12 ± 0.17.
The molecule `COc1ccc2c(c1)[C@]13CCCC[C@@H]1[C@H](C2)N(C)CC3` [Dextromethorphan hydrobromide monohydrate] yielded a glomerular separation of 1.03 ± 0.23.
`Cc1cccc(C)c1NC1=NCCCS1` [Xylazine] showed a glomerular separation of 0.757 ± 0.26.
In the case of `NCCc1c[nH]c2ccc(O)cc12` [Serotonin hydrochloride], the glomerular separation was 1.61 ± 1.2.
With `CC(=O)O[C@H]1C[C@H](O[C@H]2[C@@H](O)C[C@H](O[C@H]3[C@@H](O)C[C@H](O[C@H]4CC[C@@]5(C)[C@H](CC[C@@H]6[C@@H]5C[C@@H](O)[C@]5(C)[C@@H](C7=CC(=O)OC7)CC[C@]65O)C4)O[C@@H]3C)O[C@@H]2C)O[C@H](C)[C@H]1O[C@@H]1O[C@H](CO)[C@@H](O)[C@H](O)[C@H]1O` [Lanatoside C], the glomerular separation worked out at 1.4 ± 0.72.
The same measure for `O=C1CC[C@@]2(O)[C@H]3Cc4ccc(O)c5c4[C@@]2(CCN3CC2CC2)[C@H]1O5` [Naltrexone hydrochloride dihydrate]: 0.749 ± 0.22; for `CC(=O)NC1CCSC1=O` (racemic) [N-Acetyl-DL-homocysteine Thiolactone]: 0.761 ± 0.24; for `C[N+]1(C)CCOC(O)(c2ccc(-c3ccc(C4(O)C[N+](C)(C)CCO4)cc3)cc2)C1` (stereo not given) [Hemicholinium bromide]: 0.878 ± 0.14.
Molecule `CN(C)C(=O)Oc1ccc[n+](C)c1` [Pyridostigmine iodide] displayed a glomerular separation of 1.26 ± 0.35.
The molecule `CN1C[C@H](C(=O)N[C@]2(C)O[C@@]3(O)[C@@H]4CCCN4C(=O)[C@H](Cc4ccccc4)N3C2=O)C[C@@H]2c3cccc4[nH]cc(c34)C[C@H]21` [Dihydroergotamine tartrate] yielded a glomerular separation of 1.15 ± 0.56.
As to `C[C@]12CCC(=O)C=C1C=C[C@@H]1[C@@H]2CC[C@@]2(C)[C@H]1CC[C@@]2(O)CCC(=O)O` [Canrenoic acid potassium salt], the glomerular separation turned out to be 1.07 ± 0.36.
Regarding `CN[C@@H]1[C@@H](O)[C@@H](O[C@@H]2[C@@H](O)[C@H](O[C@H]3O[C@H](CN)CC[C@H]3N)[C@@H](N)C[C@H]2N)OC[C@]1(C)O.CN[C@@H]1[C@@H](O)[C@@H](O[C@@H]2[C@@H](O)[C@H](O[C@H]3O[C@H]([C@@H](C)N)CC[C@H]3N)[C@@H](N)C[C@H]2N)OC[C@]1(C)O.CN[C@@H]1[C@@H](O)[C@@H](O[C@@H]2[C@@H](O)[C@H](O[C@H]3O[C@H]([C@@H](C)NC)CC[C@H]3N)[C@@H](N)C[C@H]2N)OC[C@]1(C)O` [Gentamicine sulfate], the glomerular separation turned out to be 0.941 ± 0.25.
`CC(=O)OCC1=C(C(=O)O)N2C(=O)[C@@H](N)[C@H]2SC1` [Cephalosporanic acid, 7-amino]: the glomerular separation came out at 0.819 ± 0.17.
For `C[C@]12N[C@H](Cc3ccccc31)c1ccccc12` [Dizocilpine maleate], the glomerular separation is 0.888 ± 0.31.
The same measure for `C=CCN1CC[C@]23c4c5ccc(O)c4O[C@H]2C(=O)CC[C@@]3(O)[C@H]1C5` [Naloxone hydrochloride]: 0.981 ± 0.33; for `Clc1ccc(C(OCCN2CCCCC2)c2ccccc2)cc1` (stereo not given) [Cloperastine hydrochloride]: 0.819 ± 0.35; for `N[C@@H]1C[C@H]1c1ccccc1` [Tranylcypromine hydrochloride]: 1.03 ± 0.28.
As to `c1ccc2c(c1)Nc1ccccc1S2` [Phenothiazine], the glomerular separation is 1.35 ± 0.6.
Regarding `C1CCc2nnnn2CC1` [Pentylenetetrazole], the glomerular separation amounted to 0.925 ± 0.28.
The same measure for `O=C(CCCN1CCC2(CC1)C(=O)NCN2c1ccccc1)c1ccc(F)cc1` [Spiperone]: 1.21 ± 0.45.
Under `O=c1[nH]c2ccccc2n1CCCN1CCC(n2c(=O)[nH]c3cc(Cl)ccc32)CC1` [Domperidone] stands 0.857 ± 0.34; under `NCC(O)c1ccc(O)cc1` (racemic) [(+,-)-Octopamine hydrochloride], 0.97 ± 0.66.
`C=C(C)[C@@H]1[C@H]2OC(=O)[C@@H]1[C@]1(O)C[C@H]3O[C@]34C(=O)O[C@H]2[C@]14C` [Picrotoxinin] gave a glomerular separation of 1.19 ± 0.57.
Regarding `CCCC(C)C1(CC)C(=O)NC(=O)NC1=O` (stereo not given) [Pentobarbital], the glomerular separation turned out to be 1.63 ± 0.87.
In turn, `O=c1[nH]c2ccccc2n1C1CCN(CCCC(c2ccc(F)cc2)c2ccc(F)cc2)CC1` [Pimozide] registered a glomerular separation of 4.46 ± 1.6.
`NC(=O)CN1CCCC1=O` [Piracetam] showed a glomerular separation of 0.815 ± 0.17.
The same measure for `C[N+]12CCC(CC1)C(OC(=O)C(O)(c1ccccc1)c1ccccc1)C2` (stereo not given) [Clidinium bromide]: 0.83 ± 0.32.
`CCN(C)C(=O)Oc1cccc([C@H](C)N(C)C)c1` [Rivastigmine] showed a glomerular separation of 1.1 ± 0.33.
The molecule `CC(N)C(O)c1ccccc1` (stereo not given) [Phenylpropanolamine hydrochloride] registered a glomerular separation of 0.921 ± 0.29.
